Shown are actives, neighbours in structure and some others; about 3% of the full set was active somewhere.
SENP8 block-1: SENP8 protease inhibition. Q96LD8. purified SENP8, Z-RLRGG-aminoluciferin cleavage, luminescence. inhibition, % at 10 µM. hit rate 1.2% among 330,000; in the data active = inhibition above about 50%
PPC-1+TRAIL kill: kills PPC-1 cancer cells in the presence of TRAIL; hit rate 0.41% among 220,000; cell killing (% activity), % at 4 µM or 5 µM; PPC-1 cells + TRAIL, ATPLite viability luminescence;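 active = cell killing above 50% in the first pass at 4 µM, then a duplicate retest at 5 µM averaging 50% or more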;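 also: plate controls were cells with TRAIL plus DMSO for no effect and medium-only wells lacking cells for full effect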
TRAIL sens C8: caspase-8 TRAIL sensitization; NB7+C8 cells + TRAIL, ATPlite viability luminescence; inhibition (viability loss, TRAIL sensitization), % at 10 µM; hit rate 1% among 360,000; AID 624354;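 active = compounds causing at least 50% loss of cell viability in the single-dose screen, relative to plate controls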
SENP6 block: blocks the human protease SENP6 | Recombinant SENP6 catalytic domain, aminoluciferin luminescence | AID 2599 | hit rate 1.8% among 330,000 | inhibition, % at 10 µM | Q9GZR1;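 active = inhibition above about 50% at the single tested dose, limit read from the data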;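 also: plate controls were DMSO wells with enzyme for no effect and DMSO wells lacking enzyme for full effect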
Target sequence (Q9GZR1 628-1112 limits assumed): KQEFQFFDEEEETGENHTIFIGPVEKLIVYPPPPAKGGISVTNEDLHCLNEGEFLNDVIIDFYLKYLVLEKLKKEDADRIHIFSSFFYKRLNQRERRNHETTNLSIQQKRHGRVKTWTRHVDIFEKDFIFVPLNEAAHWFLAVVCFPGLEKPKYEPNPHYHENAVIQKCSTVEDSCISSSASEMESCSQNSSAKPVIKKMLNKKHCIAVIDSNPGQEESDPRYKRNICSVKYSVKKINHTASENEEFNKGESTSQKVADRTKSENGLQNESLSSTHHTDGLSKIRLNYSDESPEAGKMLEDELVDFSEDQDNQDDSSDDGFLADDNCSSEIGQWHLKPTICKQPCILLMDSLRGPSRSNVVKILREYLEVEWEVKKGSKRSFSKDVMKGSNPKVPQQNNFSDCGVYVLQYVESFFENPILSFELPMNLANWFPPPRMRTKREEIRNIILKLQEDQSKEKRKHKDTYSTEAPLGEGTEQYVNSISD
SENP8 block-2: blocks human SENP8 cleavage of Nedd8 substrate; Q96LD8; recombinant SENP8, Nedd8 substrate fluorescence; inhibition, % at 20 µM; hit rate 0.64% among 360,000; AID 602440; in the data active = inhibition mostly above about 40%, no sharp cut-off; inactive = mostly below about 27%
SENP7 block: blocks the human protease SENP7 | hit rate 1.5% among 330,000 | recombinant SENP7, Z-RLRGG-aminoluciferin luminescence, 40 min | inhibition, % at 5 µM;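 active = inhibition above about 50% at the single test dose, limit read from the data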;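 also: plate controls were DMSO with enzyme for no effect and no enzyme buffer wells for full effect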
SENP8 conf: confirmation of human SENP8 protease inhibitors | inhibition, % at 12.5 µM | shares compounds with SENP7 block | AID 488912 | Recombinant SENP8, Z-RLRGG-aminoluciferin luminescence, 60 min | hit rate 40% among 6,200;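 active = mean inhibition across replicates above about 50%, limit read from the data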
SENP6 confirm: confirmation of human SENP6 protease inhibitors. inhibition, % at 12.5 µM. hit rate 58% among 6,200. shares compounds with SENP7 block. recombinant SENP6, Z-RLRGG-aminoluciferin luminescence
SENP7 conf: confirmation of human SENP7 protease inhibitors. shares compounds with SENP7 block. recombinant SENP7, Z-RLRGG-aminoluciferin luminescence, 40 min. inhibition, % at 12.5 µM. hit rate 69% among 6,200. AID 488917
Casp3 SENP sel: caspase-3 inhibition (SENP selectivity assay) | shares compounds with SENP7 block | purified caspase-3, Z-DEVD-aminoluciferin luminescence, 60 min | inhibition, % at 12.5 µM | hit rate 60% among 6,200;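 active = mean inhibition above about 50%, limit read from the data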;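 also: plate controls were enzyme with DMSO for no effect and wells without caspase-3 for full effect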
Luc interf: luminescence interference (SENP counter-screen); hit rate 39% among 6,200; shares compounds with SENP7 block; inhibition, % at 12.5 µM; Pre-incubated SENP8/Z-RLRGG-aminoluciferin, luciferase luminescence interference;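 active = mean inhibition above about 50% when retested at one dose, limit read from the data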;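 also: plate controls were DMSO wells with completed reaction for no effect and substrate without enzyme for full effect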
Numbers without * were called inactive; . = not tested or not shown.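 The calls were made as follows, unless noted: active = mean inhibition above about 50% in the one-dose retest (limit read from the data); inactive = the rest.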

SMILES	SENP8 block-1	PPC-1+TRAIL kill	TRAIL sens C8	SENP6 block	SENP8 block-2	SENP7 block	SENP8 conf	SENP6 confirm	SENP7 conf	Casp3 SENP sel	Luc interf
Cc1ccc(C2=NNC(c3cccc(F)c3)S2)cc1 (centres undefined)	87*	.	66*	89*	-166	95*	46	51*	45	51*	10
Nc1nonc1N/N=C\c1ccccc1	-3	0	0	-19	11	8	.	.	.	.	.
CCOC(=O)c1c(C)nc2c(c1-c1ccccc1)C(=O)CC(C)(C)C2	-2	16	-9	-17	-106	2	.	.	.	.	.
COc1cccc2c1Oc1cc([N+](=O)[O-])cc(N(C)C(C)=O)c1C=C2	9	.	-2	-14	13	4	.	.	.	.	.
Nc1ccc(-c2ncc(-c3ccccc3)o2)cc1	61*	.	52*	73*	-346	69*	74*	68*	89*	45	74*
CC(=C/c1ccccc1)/C=N/NC(=O)c1cccs1	75*	6	58*	83*	-22	79*	42	80*	96*	70*	34
COc1ccc(C(=O)O/N=C(\N)c2ccccn2)cc1	96*	.	92*	97*	14	101*	99*	100*	104*	99*	97*
Cc1cccc(C)c1NC(=O)CNC(=O)CNC(=O)c1ccc2ccccc2c1	.	.	-13	.	8	.	.	.	.	.	.
O=C(c1cc(-c2ccccc2Cl)on1)N1CCCC1	57*	.	41	72*	9	63*	9	64*	90*	78*	66*
COc1ccc(NC(=O)Nc2ccc(OC)cc2)cc1	-4	16	0	-18	20	15	.	.	.	.	.
COc1cccc(N/C=C/C(=O)c2ccc(OC)c(OC)c2)c1	64*	.	-23	89*	-271	75*	-9	70*	93*	70*	16
CCOc1ccc(OCCn2nnc3ccccc3c2=O)cc1	58*	-4	-3	69*	-5	67*	36	60*	89*	81*	50*
N/C(=N\OC(=O)c1ccc2c(c1)OCO2)c1ccc(Cl)cc1	76*	31	29	87*	0	-6	23	68*	94*	86*	18
CCOC(=O)c1c(N)sc(C(=O)Nc2ccccc2)c1C	73*	46	63*	84*	-29	85*	-23	81*	97*	84*	83*
COc1ccc(CC(=O)Nc2ccccc2C(=O)N2CCCC2)cc1	6	.	2	-4	4	4	.	.	.	.	.
NC(=O)c1cc(-c2ccccc2)sc1NC(=O)CN1CCCCC1	-8	16	20	11	-152	-3	.	.	.	.	.
COCCn1c(C)cc(C(=O)CSc2nnc(C)s2)c1C	10	39	50*	46	19	50*	41	38	80*	81*	56*
CCOc1cc(/C=N/NC(=O)c2cc(C)n(-c3ccc(F)cc3)c2C)ccc1O	-1	-4	-5	-12	-180	1	.	.	.	.	.
CSc1ncccc1C(=O)OCC(=O)c1cc(C)n(C)c1C	37	.	25	54*	1	37	14	46	82*	73*	45
COC(=O)c1cc(/C=C/c2ccccc2)[nH]n1	37	.	-27	52*	-4	47	49	46	82*	64*	16
CN1/C(=C\C(=O)c2cccs2)Sc2ccccc21	82*	28	64*	86*	-497	-4	91*	90*	100*	92*	92*
CCOCCOC(=O)C1=C(C)NC(=O)NC1c1cc2c(cc1Br)OCO2 (centres undefined)	12	.	10	-32	14	-3	.	.	.	.	.
CCOc1ccccc1NC(=O)CN(C)S(=O)(=O)c1ccc2[nH]c(=O)oc2c1	0	.	-36	25	4	3	.	.	.	.	.
COc1ccc([N+](=O)[O-])cc1N(CC1CO1)S(=O)(=O)c1ccc(C)cc1 (centres undefined)	-5	8	1	12	2	0	.	.	.	.	.
COc1ccc(/C(N)=N/OC(=O)c2cccc([N+](=O)[O-])c2)cc1	-6	7	10	5	24	11	.	.	.	.	.
SMILES	SENP8 block-1	PPC-1+TRAIL kill	TRAIL sens C8	SENP6 block	SENP8 block-2	SENP7 block	SENP8 conf	SENP6 confirm	SENP7 conf	Casp3 SENP sel	Luc interf
Cc1ccc(C(=O)Nc2cc(Cl)ccc2OC(=O)c2ccc(C)cc2)cc1	10	4	.	32	.	33	.	.	.	.	.
COc1cccc(C(=O)/C=C/Nc2ccc(S(=O)(=O)Nc3ncccn3)cc2)c1	21	8	-7	63*	-386	35	4	5	-2	20	-5
COc1ccc(-n2nc3ccccc3n2)cc1	-22	-2	-1	-56	4	-5	.	.	.	.	.
COc1cccc(C(N)=O)c1	-18	.	2	-22	7	-22	.	.	.	.	.
O=S(=O)(c1ccc(=S)[nH]c1)N1CCN(Cc2ccccc2)CC1	3	.	-16	10	15	3	.	.	.	.	.
COc1ccc(C(=O)/C=C/c2cccs2)c(OC(=O)c2cccc([N+](=O)[O-])c2)c1	67*	8	10	79*	29	39	31	39	19	44	2
O=C(O)c1cccc(NC(=O)c2cccc(S(=O)(=O)Nc3cccc([N+](=O)[O-])c3)c2)c1	51*	.	-10	65*	5	30	72*	69*	86*	38	45
COc1ccccc1C(=O)Nc1ccnn1C1CCN(C/C=C/c2ccc(F)cc2)CC1	3	.	16	8	14	-2	.	.	.	.	.
O=C(c1cc(-c2ccc(F)cc2)nc2ccccc12)N1CCC1	10	.	-16	-8	-129	1	.	.	.	.	.
COc1ccc2c(c1)CC/C(=C/c1ccco1)C2=O	83*	18	50	91*	-72	-5	96*	97*	102*	92*	94*
Oc1c(Br)cc(C2N=C(c3ccccc3)NO2)cc1Br (centres undefined)	81*	2	-11	98*	-26	9	-21	88*	96*	79*	91*
O=C(Nc1ccc2ccccc2c1)c1ccccc1Cl	.	.	39	.	14	.	.	.	.	.	.
CC(C)(C)NC(=O)CN(C(=O)CSc1nnc(COc2ccccc2)o1)c1cccc(F)c1	2	7	7	-5	12	52*	0	-1	-3	-4	-4
COC(=O)c1nn(-c2ccc3c(c2)OCO3)cc1O	48	19	14	72*	-265	79*	67*	64*	90*	91*	72*
